The results in this text go back to ChEMBL document CHEMBL2218924, “A broad activity screen in support of a chemogenomic map for kinase signalling research and drug discovery” (Biochem J, 2013).

Mitogen-activated protein kinase 10 (Homo sapiens), sequence (P53779 whole entry): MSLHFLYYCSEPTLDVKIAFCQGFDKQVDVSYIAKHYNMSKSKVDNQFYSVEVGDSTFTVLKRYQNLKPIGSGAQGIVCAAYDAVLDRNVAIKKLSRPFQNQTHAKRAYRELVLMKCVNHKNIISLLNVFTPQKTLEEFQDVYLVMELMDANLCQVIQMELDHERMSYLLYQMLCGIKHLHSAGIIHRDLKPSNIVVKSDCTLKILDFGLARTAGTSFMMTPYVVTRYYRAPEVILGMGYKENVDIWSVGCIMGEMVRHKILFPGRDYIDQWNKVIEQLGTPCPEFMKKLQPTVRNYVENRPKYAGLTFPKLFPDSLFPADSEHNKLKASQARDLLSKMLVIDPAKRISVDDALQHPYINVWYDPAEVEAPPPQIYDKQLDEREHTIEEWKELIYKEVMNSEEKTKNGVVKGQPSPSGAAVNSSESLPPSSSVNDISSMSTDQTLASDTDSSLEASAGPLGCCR

The first experiment addresses Mitogen-activated protein kinase 10 (Homo sapiens) (UniProt P53779). Particulars: at 10 µM.
As for `O=C1NC(=O)C(c2c[nH]c3ccccc23)=C1c1c[nH]c2ccccc12`, the residual activity is -3%.
On the same count and under the same terms, next, `O=C(Nc1ccc(Cl)cc1)c1ccccc1NCc1ccncc1`: 123%; `O=C(c1ccccc1)c1ccc(N2CCOCC2)cc1O`: 53%; `O=C1NC(=O)C(c2cn(CCCn3ccnc3)c3ccccc23)=C1Nc1ccccc1`: 68%.
`Fc1ccc(-c2nc3n(c2-c2ccncc2)CCS3)cc1`: the residual activity was found to be 7%.
In the case of `O=C1C(Cl)=C(N2C(=O)CCC2=O)C(=O)c2ccccc21`, the residual activity was 94%.
Consider `CN([C@@H](Cc1ccc(OS(=O)(=O)c2cccc3cnccc23)cc1)C(=O)N1CCN(c2ccccc2)CC1)S(=O)(=O)c1cccc2cnccc12`, for which the residual activity worked out at 75%.
For the molecule `COc1ccc(Cl)cc1NC(=O)Nc1cc(C)nc2ccccc12`, the residual activity stood at 78%.
With `CC(C)[C@H](CO)Nc1nc(Nc2cc(N)cc(Cl)c2)c2ncn(C(C)C)c2n1`, the residual activity was 67%.
On the same count and under the same terms, the figure for `Nc1n[nH]c2nc3ccccc3nc12` is 66%; for `N#Cc1c(NC(=O)c2cccc3ccccc23)sc2c1CCCC2` it is 0%.
For `CSc1nc(-c2ccc(F)cc2)c(-c2ccnc(NC(C)c3ccccc3)c2)[nH]1` (configuration not stated), the residual activity is -3%.
`O=C1Nc2ccccc2/C1=C\c1c(Cl)[nH]c2ccccc12`: the residual activity is 47%.
`COc1ccc(CNC(=O)Nc2ncc([N+](=O)[O-])s2)cc1`: the residual activity came out at 57%.
Take `Nc1nccc(-c2c(-c3ccc(F)cc3)ncn2C2CCNCC2)n1`: the residual activity was 22%.
For the molecule `O=C1Cc2c([nH]c3ccc([N+](=O)[O-])cc23)-c2ccccc2N1`, the residual activity came out at 66%.
Regarding `O=c1c(-c2ccc(F)cc2)c(-c2ccncc2)[nH]n1-c1ccc(Cl)cc1`, the residual activity was -2%.
With `N#C/C(=C\c1ccc(O)c(O)c1)C(=O)NCc1ccccc1`, the residual activity was determined as 72%.
Regarding `CC(C)N(CCC(=O)c1ccc2ccccc2c1)Cc1ccccc1`, the residual activity was determined as 84%.

The target in a further experiment is Vascular endothelial growth factor receptor 2 (Homo sapiens) (UniProt P35968). Particulars: at 1 µM.
Vascular endothelial growth factor receptor 2 (Homo sapiens), sequence (P35968 whole entry): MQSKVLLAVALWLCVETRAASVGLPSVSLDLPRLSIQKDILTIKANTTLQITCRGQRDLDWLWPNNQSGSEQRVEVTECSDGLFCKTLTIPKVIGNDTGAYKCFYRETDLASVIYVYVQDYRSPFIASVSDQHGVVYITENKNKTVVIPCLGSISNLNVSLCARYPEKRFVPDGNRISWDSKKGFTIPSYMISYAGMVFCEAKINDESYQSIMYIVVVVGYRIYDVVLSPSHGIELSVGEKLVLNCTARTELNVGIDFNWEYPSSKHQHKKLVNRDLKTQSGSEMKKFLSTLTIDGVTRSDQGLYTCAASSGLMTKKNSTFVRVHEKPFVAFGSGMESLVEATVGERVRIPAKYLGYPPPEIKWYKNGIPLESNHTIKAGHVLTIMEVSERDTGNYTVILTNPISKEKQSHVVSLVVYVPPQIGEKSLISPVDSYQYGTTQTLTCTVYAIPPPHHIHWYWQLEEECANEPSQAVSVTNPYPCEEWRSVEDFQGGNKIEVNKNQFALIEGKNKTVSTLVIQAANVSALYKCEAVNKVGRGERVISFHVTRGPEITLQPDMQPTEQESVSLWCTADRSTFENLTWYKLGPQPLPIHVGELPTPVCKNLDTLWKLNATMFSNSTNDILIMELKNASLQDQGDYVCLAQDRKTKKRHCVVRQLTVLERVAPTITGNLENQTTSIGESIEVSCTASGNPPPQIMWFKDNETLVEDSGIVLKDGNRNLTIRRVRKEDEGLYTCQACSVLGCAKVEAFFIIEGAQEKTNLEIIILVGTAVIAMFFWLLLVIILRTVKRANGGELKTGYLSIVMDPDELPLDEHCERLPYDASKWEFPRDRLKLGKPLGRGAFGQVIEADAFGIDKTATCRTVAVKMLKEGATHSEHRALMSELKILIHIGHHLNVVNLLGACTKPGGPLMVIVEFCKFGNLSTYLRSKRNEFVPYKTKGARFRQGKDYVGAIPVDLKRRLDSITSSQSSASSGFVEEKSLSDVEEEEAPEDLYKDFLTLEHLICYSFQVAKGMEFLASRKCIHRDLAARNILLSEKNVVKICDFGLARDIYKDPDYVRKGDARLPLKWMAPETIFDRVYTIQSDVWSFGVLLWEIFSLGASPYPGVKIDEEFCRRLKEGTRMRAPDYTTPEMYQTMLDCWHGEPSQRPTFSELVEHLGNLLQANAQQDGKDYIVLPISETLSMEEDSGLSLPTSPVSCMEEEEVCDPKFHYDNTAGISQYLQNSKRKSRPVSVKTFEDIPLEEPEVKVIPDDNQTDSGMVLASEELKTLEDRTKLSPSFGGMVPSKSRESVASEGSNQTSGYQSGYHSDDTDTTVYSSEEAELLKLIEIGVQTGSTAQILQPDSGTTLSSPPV
As to `O=C1NC(=O)C(c2c[nH]c3ccccc23)=C1c1c[nH]c2ccccc12`, the residual activity turned out to be 16%.
Regarding `CCOC(=O)c1c(C)[nH]c(/C=C2\C(=O)Nc3ccccc32)c1C`, the residual activity was determined as 16%.
As for `O=C1Cc2c([nH]c3ccc(Br)cc23)-c2ccccc2N1`, the residual activity is 74%.
As for `COc1ccc(-c2cnc3c(-c4ccsc4)cnn3c2)cc1`, the residual activity came out at 88%.
As to `NC(=O)c1cccc(-c2cc(Nc3ccc(OC(F)(F)F)cc3)ncn2)c1`, the residual activity was 100%.
With `O=C(Nc1ccc(Cl)cc1)c1ccccc1NCc1ccncc1`, the residual activity was found to be 3%.
With `O=C(c1ccccc1)c1ccc(N2CCOCC2)cc1O`, the residual activity worked out at 99%.
`O=C1NC(=O)C(c2cn(CCCn3ccnc3)c3ccccc23)=C1Nc1ccccc1`: the residual activity is 73%.
Take `Cc1cc(C)c(/C=C2\C(=O)Nc3ccccc32)[nH]1`: the residual activity is 4%.
In the case of `O=C1Cc2c([nH]c3ccc([N+](=O)[O-])cc23)-c2ccccc2N1`, the residual activity was determined as 52%.
Still for that read-out and setting: the figure for `O=c1c(-c2ccc(F)cc2)c(-c2ccncc2)[nH]n1-c1ccc(Cl)cc1` is 102%.

Another experiment shares this target. Particulars: at 10 µM.
`O=C1NC(=O)C(c2c[nH]c3ccccc23)=C1c1c[nH]c2ccccc12`: the residual activity stood at 2%.
Consider `CCOC(=O)c1c(C)[nH]c(/C=C2\C(=O)Nc3ccccc32)c1C`, for which the residual activity worked out at 28%.
Take `O=C1Cc2c([nH]c3ccc(Br)cc23)-c2ccccc2N1`: the residual activity turned out to be 31%.
For `COc1ccc(-c2cnc3c(-c4ccsc4)cnn3c2)cc1`, the residual activity was found to be 68%.
`NC(=O)c1cccc(-c2cc(Nc3ccc(OC(F)(F)F)cc3)ncn2)c1`: the residual activity was determined as 89%.
In the case of `O=S(=O)(NCCNC/C=C/c1ccc(Br)cc1)c1cccc2cnccc12`, the residual activity was 62%.
The same measure, in the same setting: the figure for `O=C(Nc1ccc(Cl)cc1)c1ccccc1NCc1ccncc1` is 4%; for `O=C(c1ccccc1)c1ccc(N2CCOCC2)cc1O` it is 96%.
In the case of `O=C1NC(=O)C(c2cn(CCCn3ccnc3)c3ccccc23)=C1Nc1ccccc1`, the residual activity was 22%.
Regarding `N#Cc1c(NC(=O)c2cccc3ccccc23)sc2c1CCCC2`, the residual activity was 96%.
For the molecule `CSc1nc(-c2ccc(F)cc2)c(-c2ccnc(NC(C)c3ccccc3)c2)[nH]1` (configuration not stated), the residual activity stood at 87%.
Regarding `O=C1Nc2ccccc2/C1=C\c1c(Cl)[nH]c2ccccc12`, the residual activity is 30%.
Same read-out and setting: next, `Cc1cc(C)c(/C=C2\C(=O)Nc3ccccc32)[nH]1`: 2%.
Same read-out and setting: the figure for `O=C1Cc2c([nH]c3ccc([N+](=O)[O-])cc23)-c2ccccc2N1` is 42%; for `O=c1c(-c2ccc(F)cc2)c(-c2ccncc2)[nH]n1-c1ccc(Cl)cc1` it is 54%.
The same measure, in the same setting: the figure for `N#C/C(=C\c1ccc(O)c(O)c1)C(=O)NCc1ccccc1` is 87%; for `CC(C)N(CCC(=O)c1ccc2ccccc2c1)Cc1ccccc1` it is 85%.

The target of a further experiment is LIM domain kinase 1 (Homo sapiens) (UniProt P53667). The settings on record: at 1 µM.
LIM domain kinase 1 (Homo sapiens), sequence (P53667 whole entry, looked up, the tested form may be a part): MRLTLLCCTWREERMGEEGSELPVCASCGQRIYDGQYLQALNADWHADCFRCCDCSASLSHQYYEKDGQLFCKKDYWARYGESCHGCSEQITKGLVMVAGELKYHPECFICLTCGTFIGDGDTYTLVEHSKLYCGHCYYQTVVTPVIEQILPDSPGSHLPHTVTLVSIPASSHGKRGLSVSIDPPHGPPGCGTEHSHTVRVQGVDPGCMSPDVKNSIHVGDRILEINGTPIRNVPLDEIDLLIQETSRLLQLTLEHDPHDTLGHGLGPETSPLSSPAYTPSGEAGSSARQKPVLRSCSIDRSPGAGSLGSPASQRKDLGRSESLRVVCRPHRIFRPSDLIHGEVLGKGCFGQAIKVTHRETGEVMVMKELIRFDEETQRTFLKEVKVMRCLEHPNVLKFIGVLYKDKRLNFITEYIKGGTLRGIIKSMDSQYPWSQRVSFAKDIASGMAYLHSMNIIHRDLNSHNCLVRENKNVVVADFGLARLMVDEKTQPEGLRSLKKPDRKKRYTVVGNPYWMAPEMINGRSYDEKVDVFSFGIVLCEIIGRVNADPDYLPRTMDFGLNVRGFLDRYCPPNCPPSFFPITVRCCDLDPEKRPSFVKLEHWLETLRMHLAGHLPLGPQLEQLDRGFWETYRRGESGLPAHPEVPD
In the case of `O=C1Cc2c([nH]c3ccc(Br)cc23)-c2ccccc2N1`, the residual activity was determined as 89%.
On to `O=S(=O)(NCCNC/C=C/c1ccc(Br)cc1)c1cccc2cnccc12`, for which the residual activity was determined as 79%.
Turning to `COc1cc2nccc(Oc3ccc(NC(=O)Nc4cc(C)on4)c(Cl)c3)c2cc1OC`, the residual activity was found to be 67%.
On to `O=C1C(Cl)=C(N2C(=O)CCC2=O)C(=O)c2ccccc21`, for which the residual activity was 88%.
In the case of `CN([C@@H](Cc1ccc(OS(=O)(=O)c2cccc3cnccc23)cc1)C(=O)N1CCN(c2ccccc2)CC1)S(=O)(=O)c1cccc2cnccc12`, the residual activity came to 99%.
Take `Nc1n[nH]c2nc3ccccc3nc12`: the residual activity worked out at 89%.
Consider `N#Cc1c(NC(=O)c2cccc3ccccc23)sc2c1CCCC2`, for which the residual activity came to 92%.
For the molecule `O=C(Nc1nc2ccccc2n1CCN1CCOCC1)c1cccc([N+](=O)[O-])c1`, the residual activity was determined as 105%.
Turning to `Nc1nccc(-c2c(-c3ccc(F)cc3)ncn2C2CCNCC2)n1`, the residual activity amounted to 64%.
On to `O=c1cc(N2CCOCC2)oc2c(-c3ccccc3)cccc12`, for which the residual activity is 101%.
